The record followed here is PubChem BioAssay (NCATS).

In assay [1] the target is Calcium and integrin-binding protein 1 (Homo sapiens) (UniProt Q99828). Put plainly: Primary qHTS for Identification of Calcium Integrin Binding Protein 1 (CIB1) Competitor (AID 1508620; active = well fitted curve in the direction sought with a large enough effect; an effect the other way counts as inactive or inconclusive;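 note: GST tagged CIB1 binding a fluorescein labelled alphaIIb integrin peptide tracer; top concentration of the series differs between compounds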). In outline:
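CIB1-GST (1 uM final) and compound incubated 15 min at room temperature before adding FITC-alphaIIb peptide tracer (100 nM final). Competition for binding read by fluorescence polarization (ex 480, em 540) after another 15 min at room temperature.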
For orientation: qHTS replaces the single test concentration by a dilution series.

For assay [2], the target named is Cytochrome P450 2D6 (Homo sapiens) (UniProt P10635). Put plainly: Cytochrome P450 family 2 subfamily D member 6 (CYP2D6) small molecule antagonists: luciferase biochemical (cell-free) qHTS assay (AID 1645840). Note: nearly all actives have a fitted effect of over 55% in size. Note: potency is the fitted concentration of half-maximal effect. In outline: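 P450-Glo luminescent screen: recombinant CYP2D6 enzyme–proluciferin substrate mix preincubated with compound 10 min at room temperature, then NADPH regeneration added for 1 h at room temperature. Detection reagent added for 20 min; luciferin light read as relative luminescence units.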

Assay [3] deals with Cytochrome P450 2C9 (Homo sapiens) (UniProt P11712). The assay can be described thus: Cytochrome P450 family 2 subfamily C member 9 (CYP2C9) small molecule antagonists: luciferase biochemical (cell-free) qHTS assay (AID 1645842). Note: nearly all actives have a fitted effect of over 55% in size. Note: potency is the fitted concentration of half-maximal effect. In outline:
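Luminescence, after 20 min with luciferin detection reagent, reflected CYP2C9 turnover during a 1 h NADPH-driven reaction at 37C. Enzyme-substrate mix contained 0.4% bovine serum albumin and was preincubated with compound 10 min at room temperature.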

Molecules are shown by their SMILES. Results filed as inconclusive are left out. The source made the active and inactive calls. Unless noted, calls come from the whole dose curve; as a rule, active = well fitted curve in the direction sought with a large enough effect in the repeat runs; inconclusive = weak or mixed curves; inactive = no such curve, though single readings can be large; an effect the other way counts as inactive or inconclusive.

Cytochrome P450 2C9 (Homo sapiens), sequence (P11712 whole entry, looked up): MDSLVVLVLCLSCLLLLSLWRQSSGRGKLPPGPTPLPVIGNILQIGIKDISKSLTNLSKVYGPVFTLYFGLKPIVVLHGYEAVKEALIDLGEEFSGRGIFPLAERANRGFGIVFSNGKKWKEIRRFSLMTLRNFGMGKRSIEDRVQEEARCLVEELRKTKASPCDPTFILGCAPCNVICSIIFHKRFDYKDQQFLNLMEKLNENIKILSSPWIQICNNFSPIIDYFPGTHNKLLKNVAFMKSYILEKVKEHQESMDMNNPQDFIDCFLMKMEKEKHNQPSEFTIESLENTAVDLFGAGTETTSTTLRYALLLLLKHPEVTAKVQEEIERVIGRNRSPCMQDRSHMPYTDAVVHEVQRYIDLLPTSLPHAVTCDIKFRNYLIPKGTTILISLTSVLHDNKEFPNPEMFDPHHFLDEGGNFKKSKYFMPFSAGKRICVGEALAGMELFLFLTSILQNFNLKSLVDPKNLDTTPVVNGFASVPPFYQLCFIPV
Calcium and integrin-binding protein 1 (Homo sapiens), sequence (Q99828 whole entry, looked up): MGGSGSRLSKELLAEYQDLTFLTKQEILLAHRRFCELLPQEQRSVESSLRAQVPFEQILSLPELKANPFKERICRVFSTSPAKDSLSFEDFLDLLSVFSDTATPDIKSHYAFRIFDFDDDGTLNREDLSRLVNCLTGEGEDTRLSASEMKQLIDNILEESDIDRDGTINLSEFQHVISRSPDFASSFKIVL
Cytochrome P450 2D6 (Homo sapiens), sequence (P10635 whole entry, looked up): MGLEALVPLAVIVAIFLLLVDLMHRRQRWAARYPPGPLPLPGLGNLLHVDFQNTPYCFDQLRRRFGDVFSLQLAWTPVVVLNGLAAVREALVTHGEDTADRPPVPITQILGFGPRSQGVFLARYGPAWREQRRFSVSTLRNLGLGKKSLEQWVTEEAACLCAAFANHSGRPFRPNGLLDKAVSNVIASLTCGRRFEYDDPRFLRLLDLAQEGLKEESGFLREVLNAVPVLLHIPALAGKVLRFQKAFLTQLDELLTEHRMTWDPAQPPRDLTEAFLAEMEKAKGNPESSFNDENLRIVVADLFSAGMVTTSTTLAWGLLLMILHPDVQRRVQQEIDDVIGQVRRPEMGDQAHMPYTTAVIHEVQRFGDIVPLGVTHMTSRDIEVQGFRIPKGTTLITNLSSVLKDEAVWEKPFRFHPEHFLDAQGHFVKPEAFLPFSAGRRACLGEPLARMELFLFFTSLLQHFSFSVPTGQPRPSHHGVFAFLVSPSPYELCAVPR

As for `C=C1CCN([C@H](C)[C@](O)(Cn2cncn2)c2ccc(F)cc2F)CC1`, the Potency result in assay [1] is “inactive”. The Potency was 23.9 µM (active) in assay [2] and 0.477 µM (active) in assay [3].
In the case of `Cc1ccc(S(=O)(=O)N2CCC[C@H]2c2ccc(F)cc2)cc1`, the Potency result in assay [1], in assay [2] and in assay [3] was “inactive” throughout.
`O=C(COc1ccc(C(=O)c2ccccc2)cc1)NC1CCN(Cc2ccccc2)CC1`: in assay [1], the Potency entry was “inactive”. In addition, the Potency is 0.338 µM (active) in assay [2] and 4.77 µM (active) in assay [3].
As for `COc1ccc(-c2cc3onc(-c4ccncc4)c3c(=O)n2C)cc1`, in assay [1], the Potency result is “inactive”. Further, the Potency is 9.52 µM (active) in assay [2] and 0.952 µM (active) in assay [3].
The matching figures for `O=C(NCCN1CCC(n2c(=O)[nH]c3ccccc32)CC1)c1cc2cc(F)ccc2[nH]1`: “inactive”, 15.1 µM (active) and 3.38 µM (active).
Consider `CS(=O)(=O)Nc1ccc2oc3c(OC(F)F)ccc(C(=O)Nc4c(Cl)cncc4Cl)c3c2c1`, for which the Potency result in assay [1] was “inactive”. Further, the results for the Potency in assay [2] and in assay [3] were 12 µM (active) and 3.38 µM (active), respectively.
The matching figures for `O=C(CSc1nc2ccccc2c(=O)n1-c1ccccc1)Nc1ccc2c(c1)CCC2`: “inactive”, “inactive” and 2.68 µM (active).
The matching figures for `CCC[C@@]1(CCc2ccccc2)CC(O)=C([C@H](CC)c2cccc(NS(=O)(=O)c3ccc(C(F)(F)F)cn3)c2)C(=O)O1`: “inactive”, 6.01 µM (active) and 26.8 µM (active).
As for `CC(C)Nc1nc(Nc2ccccc2)nc(-c2ccccc2)n1`, the Potency entry in assay [1] and in assay [2] was “inactive” throughout. The Potency in assay [3] is 7.56 µM (active).
As for `CCNC1(C(N)=O)CCN(c2ncnc3c2nc(-c2ccccc2Cl)n3-c2ccc(Cl)cc2)CC1`, the Potency entry in assay [1] is “inactive”. Moreover, the Potency in assay [2] is 16.9 µM (active); in assay [3] it was 2.13 µM (active).
The matching figures for `Cc1ccc(C)c(NC(=O)[C@@H]2CCCN2S(=O)(=O)c2cccc3cccnc23)c1`: “inactive”, 16.9 µM (active) and 6.74 µM (active).
With `NC(=O)c1nc(Nc2ccccc2)sc1NC(=O)C1CCCCC1`, the Potency entry in assay [1] and in assay [2] was “inactive” in each case. For the same compound, in assay [3], the Potency was 0.601 µM (active).
`Clc1cccc(COc2cncc(N3CCNCC3)n2)c1`: the Potency entry in assay [1] and in assay [3] was “inactive” in each case. For the same compound, in assay [2], the Potency is 8.49 µM (active).
With `CCc1ccc(-c2nc(CSCC(=O)NCCc3ccccc3)c(C)o2)cc1`, the Potency entry in assay [1] was “inactive”. Besides, the values for the Potency in assay [2] and in assay [3] were 15.1 µM (active) and 8.49 µM (active), respectively.
Turning to `CC(=O)Nc1cccc(Nc2ncnc(N3CCC(OCc4ccc(OC(F)(F)F)cc4)CC3)n2)c1C`, the Potency entry in assay [1] and in assay [2] was “inactive” in each case. Further, in assay [3], the Potency was 13.5 µM (active).
In the case of `Nc1ncnc2c1c(-c1ccc(Cl)cc1)nn2-c1cccc(-c2cnnn2Cc2cccc(-c3ccccc3)c2)c1`, the Potency result in assay [1] and in assay [2] was “inactive” in each case. Also, the Potency in assay [3] is 0.536 µM (active).
Turning to `Cc1nnc(-c2ccc(-c3ccc(C(=O)Nc4ccc(O)c(N5CCN(C)CC5)c4)cc3)c(C)c2)o1`, the Potency result in assay [1], in assay [2] and in assay [3] was “inactive” throughout.
In the case of `Cc1[nH]cnc1C[C@H]1CCc2c(C)c3ccccc3n2C1=O`, the Potency result in assay [1] is “inactive”. Further, the Potency is 0.301 µM (active) in assay [2] and 0.19 µM (active) in assay [3].
For the compound `CC(C)c1cccc(C(C)C)c1NC(=O)Nc1ccc(Sc2ccc([N+](=O)[O-])cc2)cc1`, the Potency entry in assay [1], in assay [2] and in assay [3] was “inactive” throughout.
As to `COc1ccc([C@H](Cc2ccncc2)c2ccccc2)cc1OC1CCCC1`, the Potency entry in assay [1] was “inactive”. The values for the Potency in assay [2] and in assay [3] were 12 µM (active) and 0.425 µM (active), respectively.
The matching figures for `Fc1ccc(-c2nc(-c3ccccc3F)[nH]c2-c2ccncc2)cc1`: “inactive”, 1.2 µM (active) and 1.69 µM (active).
The matching figures for `Cc1nc(N2CCN(C(=O)c3ccco3)CC2)c2c3c(sc2n1)CCCC3`: “inactive”, 10.7 µM (active) and 4.77 µM (active).
The corresponding values for `O=C(OC1CN2CCC1CC2)N1CCc2ccccc2C1c1ccccc1` (configuration not stated) are “inactive”, 19 µM (active) and “inactive”.
With `O=C(Nc1ccccc1)N1CCC(Cc2cnc3ccccc3c2)CC1`, the Potency entry in assay [1] is “inactive”. Also, the Potency in assay [2] is 26.8 µM (active); in assay [3], 12 µM (active).
As to `CCN(CCNC(=O)Nc1ccccc1Br)c1cccc(C)c1`, in assay [1], the Potency entry is “inactive”. Moreover, the Potency in assay [2] was 1.9 µM (active); in assay [3] it was 3.79 µM (active).
The corresponding values for `O=C(C(Cc1cccc(C(F)(F)F)c1)NS(=O)(=O)c1cc(F)c2c(c1)CCNC2)N1CCCC1` (configuration not stated) are “inactive”, 13.5 µM (active) and 12 µM (active).
The matching figures for `O=C(NCc1ccc(OC(F)(F)F)cc1)C1c2c(F)cccc2C(=O)N1CCc1ccccn1` (configuration not stated): “inactive”, 10.7 µM (active) and 3.79 µM (active).
With `O=C(N[C@@H]1CCCc2c1cnn2-c1ccc(F)cc1F)c1ccccn1`, the Potency result in assay [1] and in assay [2] was “inactive” throughout. In assay [3], the Potency is 21.3 µM (active).
Consider `CCn1c(-c2nonc2N)nc2c(C#CCO)ncc(OCCCN)c21`, for which the Potency result in assay [1], in assay [2] and in assay [3] was “inactive” each time.
In the case of `CNCc1cc(-c2ccccc2F)n(S(=O)(=O)c2cccnc2)c1`, the Potency result in assay [1] and in assay [3] was “inactive” in each case. Moreover, the Potency in assay [2] is 19 µM (active).
In the case of `Cc1c(Cl)cccc1S(=O)(=O)Nc1nc(NCCc2ccccc2)nc2c1CN(Cc1ccccc1)CC2`, in assay [1], the Potency result is “inactive”. For the same compound, the Potency was 4.77 µM (active) in assay [2] and 6.01 µM (active) in assay [3].
The corresponding values for `CN(C)S(=O)(=O)c1ccc(NC(=S)N2CCC(C(O)(c3ccccc3)c3ccccc3)CC2)cc1` are “inactive”, “inactive” and 2.68 µM (active).
The corresponding values for `CCOC(=O)CCNc1cc(N2CCc3ccccc3CC2)nc(-c2cccnc2)n1` are “inactive”, 10.7 µM (active) and 8.49 µM (active).
The corresponding values for `CNCCCC1(c2ccccc2)OC(C)(C)c2ccccc21` (configuration not stated) are “inactive”, 6.74 µM (active) and “inactive”.
